Measured values published in PubChem BioAssay (EPA / NIEHS).
The source made the active and inactive calls. Rule for the calls: active = hit-call score of the fitted dose curve at least 0.9, where 1 is the maximum; inactive = score below 0.9.

These compounds were tested on Interleukin 6 (IL6), IL6 (gene 3569) (assay: LTEA_HepaRG_IL6: Life Technologies and Expression Analysis (LTEA) Assay for Interleukin 6 (IL6) using HepaRG (AID 2283509)). Settings: mRNA level, 48 h; actives raise or lower the signal.
Protocol: LTEA_HepaRG is a cell based, multiplexed-readout assay that uses HepaRG, a human liver cell line, with measurements taken at 48 hours after chemical dosing on a 96-well plate.LTEA_HepaRG_IL6 is one of 102 assay component(s) measured in the LTEA HepaRG cell culture assay. It is a marker of Inflammation.Data from the assay component LTEA_HepaRG_IL6 was analyzed into 1 endpoint. This assay endpoint, LTEA_HepaRG_IL6, was analyzed with bidirectional fitting relative to DMSO as the negative control and baseline of activity. Using a type of inducible reporter, measures of mRNA induction for gain or loss-of-signal activity can be used to understand regulation of transcription factor activity. To generalize the intended target to other relatable targets, this assay endpoint is annotated to the cytokine intended target family, where the subfamily is interleukins.
A total of 1060 chemcials from the ToxCast library were tested in eight-point concentration-response experiments. Cell culture and cytotoxicity assays were conducted at Thermo Fisher Scientific's Custom Services facility (Madison, WI). A single lot of human HepaRG cells (Thermo Fisher Scientific, Frederick, MD) was used for the cell culture experiments. 96-well format collagen type I coated plates of human HepaRG cells were prepared using established methods. Briefly, cryopreserved HepaRG cells were thawed, plated at a density of approximately 100,000 cells/well in HepaRG Thaw, Plate, and General Purpose media (HPRG770, Thermo Fisher Scientific), and incubated for 48 hours. 0.5% DMSO was selected as vehicle control to balance the requisite need of DMSO in HepaRG cultures to maintain differentiation (for example, baseline metabolism, proportions of hepatocytes vs. cholangiocytes), while enabling further hepatic receptor pathway activation (for example, PXR and CAR) in response to chemical exposure. 48 hours after plating, the culture medium was replaced with HepaRG Serum-Free Incudtion Media. Cells were exposed to each test chemical in duplicate and maintained in CO2 incubators for another 48 hours. Chemical plates were thawed to room temperature and 200x concentrations of treatment groups were prepared. 8-point conentration-reponse curves were made with the highest exposure at 100 uM, followed by half-log dilutions, all in 0.5% DMSO. Each test plate contained variouse controls, induction positive controls (1mM phenobarbital), cytotoxicity positive controls ([…] aflatoxin B1), vehicle controls (0.5% DMSO), and total lysis controls (0.5% DMSO). Cell morphology images were taken using an Essen IncuCyte FLR automated microscope, with six 96-well plates imaged in about 24 minutes. Images were captured and exported and JPEG files. Spent culture media was transfered to black-well plates for the LDH assay, and remaining media was sorted at -80 C for later use. Cells were treated with RLT buffer and frozen until shipped for gene expression analysis. Total RNA was isolated from the cell suspension in 75 uL of Buffer RLT (Qiagen, Germantown, MD 20874) by Quintiles/Expression Analysis (Durham, NC) using a custom isolation procedure. Total RNA from each plate well was transferred to a preamplification plate. Fluidigm's 96.96 Dynamic ArrayTM (Fluidigm, Amsterdam, the Netherlands) technology was used for gene expression analyses by quantitative reverse transcription polymerase chain reaction (qRT-PCR, performed by Quintiles/Expression Analysis, Durham, NC)89. Standard TaqManTM Assays (Applied Biosystems/ThermoFisher Scientific, Foster City, CA) were used to assess the expression of 93 genes selected based on their selectivity and sensitivity to important hepatic receptors known to be modulated by environmental chemicals; importance in human hepatocyte functionality; and hepatotoxicity. […]

outcome, inactive:
CC1(C)C(=O)N(Br)C(=O)N1Br, CCC(C)(C)C(=O)O[C@H]1C[C@@H](C)C=C2C=C[C@H](C)[C@H](CC[C@@H]3C[C@@H](O)CC(=O)O3)[C@H]21, CC(C)=CCCC(C)=CC=O, CCCCCCCCCCCCc1ccccc1, C1=CCCC=CCCC=CCC1, C=CC(=C)CCC=C(C)C, COc1ccc(/C=C/S(=O)(=O)NC(=O)c2ccc(C)cc2Cl)cc1, CCOCCO, CNS(=O)(=O)c1cc(C(=O)N2CCC(CCN3C4CCC3CC(n3c(C)nc5ccccc53)C4)(c3cccc(F)c3)CC2)c(Cl)cc1F (stereo not given), C=CCCCCCCCCC(=O)O, CC(=O)OC[C@H]1O[C@@](COC(C)=O)(O[C@H]2O[C@H](COC(C)=O)[C@@H](OC(C)=O)[C@H](OC(C)=O)[C@H]2OC(C)=O)[C@@H](OC(C)=O)[C@@H]1OC(C)=O, CN(C)c1ccc(Cc2ccc(N(C)C)cc2)cc1, Nc1ccc(Nc2ccccc2)cc1, CC[C@H]1CC[C@H](NCc2cc3c(cc2OC)[C@H]2C[C@H]2C(=O)N3C)[C@H](c2ccccc2)N1, CCOCCOCCOCCO, CCOC(=O)c1ccc(C2CCC(NC[C@H](O)COc3ccc(O)c(NS(C)(=O)=O)c3)CC2)cc1 (stereo not given in full), Cc1ccc(S(=O)(=O)O)cc1C, COC(=O)c1c(Cl)c(Cl)c(C(=O)OC)c(Cl)c1Cl, O=C(O)CC(O)C(=O)O (stereo not given), O=C(O)c1cc(N=Nc2ccc(S(=O)(=O)Nc3ccccn3)cc2)ccc1O, Clc1nc(Cl)c(Cl)c(Cl)c1Cl, CCCCCCCCCCCCCCCO, On1ccccc1=S, O=C1CCCCCN1, CC(C)=CCCC(C)CCO (stereo not given), CC(C)(O)c1coc(S(=O)(=O)NC(=O)Nc2c3c(cc4c2CCC4)CCC3)c1, Cc1c(-c2cccnc2)c2ccccc2n1CCCCC(=O)O, CC(O)CN(CCN(CC(C)O)CC(C)O)CC(C)O (stereo not given), CCOC(=O)CC(CC(=O)OCC)(OC(C)=O)C(=O)OCC, CCCC(=O)OCC, CC(=O)c1ccc2c(c1)[C@H](NC(=O)c1ccc(F)cc1)[C@@H](O)C(C)(C)O2, Oc1ccc2c(c1)-c1ccccc1C2, COc1ccc2sc(C(=O)Nc3nnn[nH]3)c(OC(C)C)c2c1, CC(C)CCCCCCOC(=O)c1ccc(C(=O)OCCCCCCC(C)C)c(C(=O)OCCCCCCC(C)C)c1, CNCc1ccc(NC(=O)c2c[nH]c3c2C(=O)CCC3)cc1, Cc1ccc(C)c(O)c1, CC1=CC(=O)CC(C)(C)C1

AC50, active:
O=c1[nH]c2ccc(S(=O)CCN3CCC(Cc4ccc(F)cc4)CC3)cc2o1 (stereo not given) 63 µM, Cc1[nH]cnc1C[C@H]1CCc2c(C)c3ccccc3n2C1=O 84 µM, CCc1cc(SCc2sc(-c3ccc(C(F)(F)F)cc3)nc2CN2CCN(c3ccc(OC)cc3)CC2)ccc1OCC(=O)O 86 µM
